This is an account of results in the supplement of paper PMC6411743.

Compound in this assay: Nc1nc2c(ncn2[C@@H]2O[C@H](COP(=O)(O)OP(=O)(O)OP(=O)(O)O)[C@@H](O)[C@H]2O)c(=O)[nH]1 [guanosine triphosphate]
In words: NP40-soluble protein abundance relative to vehicle (solubility fold change) (ratio); higher = more soluble protein in presence of GTP. How it is done:
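Solubility proteome profiling in Jurkat crude lysate. Lysate was treated with Mg-GTP (0.1-10 mM) for 10 min at room temperature and 3 min at 37 °C, then solubilised with 0.8% NP40 and benzonase, followed by ultracentrifugation. Proteins were quantified by TMT10 LC-MS/MS; the value is the NP40-soluble abundance relative to the NP40-processed vehicle, from 3 independent experiments.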

± gives the standard deviation of the averaged measurements. Targets with the largest changes are over-represented here; the source holds about 5,400 in all.

UniProt P27144, sequence (P27144 whole entry): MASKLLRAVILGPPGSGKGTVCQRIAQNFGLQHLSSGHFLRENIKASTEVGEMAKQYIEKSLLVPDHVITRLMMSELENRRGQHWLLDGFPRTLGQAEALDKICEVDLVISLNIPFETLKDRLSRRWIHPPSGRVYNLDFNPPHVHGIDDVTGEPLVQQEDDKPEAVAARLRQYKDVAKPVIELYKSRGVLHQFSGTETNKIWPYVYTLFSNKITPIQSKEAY
UniProt O43181, sequence (O43181 whole entry): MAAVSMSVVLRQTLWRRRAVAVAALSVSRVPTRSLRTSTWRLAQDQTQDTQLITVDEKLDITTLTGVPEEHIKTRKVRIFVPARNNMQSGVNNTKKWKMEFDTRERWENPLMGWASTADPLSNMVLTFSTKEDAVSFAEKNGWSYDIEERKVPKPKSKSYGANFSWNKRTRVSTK
UniProt O75170, sequence (O75170 whole entry): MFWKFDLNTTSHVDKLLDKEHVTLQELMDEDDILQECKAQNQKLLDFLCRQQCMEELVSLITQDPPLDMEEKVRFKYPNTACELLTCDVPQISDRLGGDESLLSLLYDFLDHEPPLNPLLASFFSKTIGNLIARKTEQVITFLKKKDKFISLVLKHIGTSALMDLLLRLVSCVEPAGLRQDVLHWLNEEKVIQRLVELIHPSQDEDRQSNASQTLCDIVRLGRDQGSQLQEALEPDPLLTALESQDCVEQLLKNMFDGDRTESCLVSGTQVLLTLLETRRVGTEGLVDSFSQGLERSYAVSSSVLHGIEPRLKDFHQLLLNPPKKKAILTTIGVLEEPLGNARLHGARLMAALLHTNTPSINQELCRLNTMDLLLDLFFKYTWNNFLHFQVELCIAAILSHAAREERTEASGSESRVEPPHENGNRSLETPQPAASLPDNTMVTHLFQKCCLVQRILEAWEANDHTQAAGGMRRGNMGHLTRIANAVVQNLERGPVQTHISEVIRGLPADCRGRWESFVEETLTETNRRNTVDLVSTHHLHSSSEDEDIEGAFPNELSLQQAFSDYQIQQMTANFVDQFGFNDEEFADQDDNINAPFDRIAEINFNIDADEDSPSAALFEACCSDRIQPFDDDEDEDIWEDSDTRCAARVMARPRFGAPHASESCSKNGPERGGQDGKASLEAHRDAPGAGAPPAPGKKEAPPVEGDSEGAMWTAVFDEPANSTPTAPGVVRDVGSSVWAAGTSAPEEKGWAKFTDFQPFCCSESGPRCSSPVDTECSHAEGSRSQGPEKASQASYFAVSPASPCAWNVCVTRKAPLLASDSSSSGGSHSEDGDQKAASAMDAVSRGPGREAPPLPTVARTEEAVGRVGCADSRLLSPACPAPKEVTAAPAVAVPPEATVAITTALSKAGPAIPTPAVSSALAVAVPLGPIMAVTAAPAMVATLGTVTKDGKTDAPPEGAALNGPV

In the case of AK4 (UniProt P27144), the NP40-soluble protein abundance by setting is: (concentration: 0.1mM) 0.983 ± 0.072; (concentration: 0.5mM) 0.887 ± 0.088; (concentration: 1mM) 1.03 ± 0.042; (concentration: 2mM) 1 ± 0.075; (concentration: 4mM) 1.03 ± 0.11; (concentration: 6mM) 0.987 ± 0.11. Besides, the NP40-soluble protein abundance is, setting by setting: (concentration: 8mM) 0.975 ± 0.16; (concentration: 10mM) 0.983 ± 0.11.
Take POLR2E (UniProt P19388): the NP40-soluble protein abundance runs as follows: (concentration: 0.1mM) 1.06 ± 0.11; (concentration: 0.5mM) 1.09 ± 0.11; (concentration: 1mM) 1.15 ± 0.16; (concentration: 2mM) 1.19 ± 0.18; (concentration: 4mM) 1.22 ± 0.18; (concentration: 6mM) 1.19 ± 0.19. Also, the NP40-soluble protein abundance reads like this: (concentration: 8mM) 1.16 ± 0.16; (concentration: 10mM) 1.11 ± 0.16.
For the target NDUFS4 (UniProt O43181), the NP40-soluble protein abundance (concentration: 0.1mM) came to 1 ± 0.029; the NP40-soluble protein abundance (concentration: 0.5mM) was 1.047 ± 0.0028; the NP40-soluble protein abundance (concentration: 1mM) amounted to 1.08 ± 0.053; the NP40-soluble protein abundance (concentration: 2mM) was found to be 1.12 ± 0.1; the NP40-soluble protein abundance (concentration: 4mM) was 1.09 ± 0.12; the NP40-soluble protein abundance (concentration: 6mM) came out at 1.1 ± 0.12. For the same target, the NP40-soluble protein abundance is, setting by setting: (concentration: 8mM) 1.14 ± 0.18; (concentration: 10mM) 1.1 ± 0.15.
With “UniProt O75170|O75170-2|O75170-3|O75170-4|O75170-5”, the NP40-soluble protein abundance reads like this: (concentration: 0.1mM) 1 ± 0.15; (concentration: 0.5mM) 0.979 ± 0.059; (concentration: 1mM) 1.03 ± 0.12; (concentration: 2mM) 1 ± 0.043; (concentration: 4mM) 0.973 ± 0.071; (concentration: 6mM) 0.992 ± 0.056. In addition, the NP40-soluble protein abundance reads like this: (concentration: 8mM) 0.963 ± 0.065; (concentration: 10mM) 1.05 ± 0.075.
Consider ARPC1B (UniProt O15143), for which the NP40-soluble protein abundance by setting is: (concentration: 0.1mM) 1 ± 0.045; (concentration: 0.5mM) 1.04 ± 0.056; (concentration: 1mM) 0.933 ± 0.034; (concentration: 2mM) 0.942 ± 0.062; (concentration: 4mM) 0.928 ± 0.056; (concentration: 6mM) 0.948 ± 0.04. Besides, the NP40-soluble protein abundance reads like this: (concentration: 8mM) 0.923 ± 0.017; (concentration: 10mM) 0.887 ± 0.012.
